# Test results published in PubChem BioAssay.
# Inconclusive results are not listed. The source made the active and inactive calls.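 The calls were made as follows, unless noted: active = GFP signal, as percent of the solvent control, above the screen mean plus 3 SD, about 149; inconclusive = no reading because the compound's own fluorescence upset strain identification; inactive = the rest.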
# Legend:
# [1] = yeast TOR pathway RPL19A-GFP modulators, primary screen, cell-based, S. cerevisiae, multiplex flow cytometry (AID 1862; in the data active = percent of DMSO control GFP below about 86%;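 also: lower values mimic rapamycin by blocking the RPL19A rise seen in DMSO cells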); conditions: S. cerevisiae RPL19A-GFP strain, flow cytometry fluorescence, 3 h; at 10 µM; stronger effect = lower value
# [2] = modulators of MEP2-GFP levels in yeast, primary screen, S. cerevisiae, multiplex flow cytometry (AID 1867;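 active = GFP response, as percent of the DMSO control, above the screen-wide mean plus 3 SD, about 139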;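 also: median GFP channel fluorescence of barcode-gated MEP2-GFP cells measured by flow cytometry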); conditions: S. cerevisiae MEP2-GFP strain, 3 h, at 10 µM, stronger effect = higher value, 100% means same as DMSO wells
# [3] = modulators of CIT2-GFP expression in yeast, primary screen, S. cerevisiae, GFP fusion, multiplex flow cytometry (AID 1870;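 active = percent response above a set limit, the screen-wide mean plus 3 SD, cut at about 130% in these data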;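 also: barcoded CIT2-GFP strain pooled with four other GFP strains with rapamycin as positive control; median GFP fluorescence per well over plate mean of DMSO wells so 100% = DMSO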); conditions: 3 h, at 10 µM, stronger effect = higher value
# [4] = modulators of LAP4-GFP expression in yeast, primary screen, S. cerevisiae, multiplex flow cytometry (AID 1873); conditions: 3 h, at 10 µM, stronger effect = higher value
# [5] = modulators of AGP1-GFP expression in yeast TOR pathway, primary screen, cell-based, multiplex flow cytometry, S. cerevisiae (AID 1887;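 active = GFP signal above the screen-wide mean plus 3 SD, that is over about 124.5% of the solvent control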;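 also: AGP1-GFP fusion strain of S. cerevisiae within a five-strain barcoded multiplex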); conditions: 3 h, at 10 µM, stronger effect = higher value
# [6] = RPL19A-GFP modulators, yeast TOR pathway, confirmation, cell-based, S. cerevisiae, flow cytometry, cherry picks, mother/daughter gates (AID 2270;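 active = GFP response below 50% of the DMSO control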); conditions: S. cerevisiae RPL19A-GFP strain, 3 h, at 10 µM, stronger effect = lower value, 100 = same GFP as DMSO wells
# [7] = LAP4-GFP expression modulators in yeast, confirmation, cell-based, cherry picks, flow cytometry, mother/daughter gates (AID 2271;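 active = GFP response above 150% of the DMSO control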;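 also: ratio of sample to DMSO plate mean so 100% equals DMSO level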); conditions: S. cerevisiae LAP4-GFP strain, 3 h, at 10 µM, stronger effect = higher value, 100 means same as DMSO control
# [8] = modulators of MEP2-GFP levels in yeast, confirmation, S. cerevisiae, flow cytometry GFP, cherry picks (AID 2272;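 active = GFP response above 150% of the DMSO control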;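 also: ratio of well signal to plate DMSO mean so 100% equals DMSO level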); conditions: S. cerevisiae MEP2-GFP strain, 3 h, at 10 µM, stronger effect = higher value
# [9] = modulators of CIT2-GFP expression in yeast, confirmation, S. cerevisiae, GFP fusion, cherry picks, mother/daughter gates (AID 2274;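 active = GFP response above 150% of the DMSO level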); conditions: S. cerevisiae CIT2-GFP strain, flow cytometry, 3 h, at 10 µM, stronger effect = higher value
# [10] = inhibitors of CD8+ T cell-vesicle binding, pilot screen, LFA-1/ICAM-1 modulator project, MLPCN validation set, flow cytometry (AID 2523;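 active = response below a set limit, under 55% cells CD8-positive and vesicle-bound, and CD8 cells' 90th-percentile brightness under 279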;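 as to vesicle binding response: mean PE anti-B7-1 fluorescence of CD8+ cells relative to row control; 100% = QL9-loaded vesicles with DMSO vehicle in the same plate row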); conditions: 2C mouse CD8+ T cells, at 7 µM, stronger effect = lower value; double positive events: measured here: CD8+/vesicle+ event percentage
# [11] = target: Integrin beta-1 (Homo sapiens) + Integrin alpha-4 (Homo sapiens) (UniProt P13612+P05556); assay: inhibition of HUTS-21 binding to VLA-4, pilot screen, VLA-4 allosteric modulator project, U937 cells, HUTS-21 mAb, flow cytometry, validation set (AID 2674;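 active = inhibition above 50%, about 3 SD of the validation set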;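 also: antibody binding induced by the VLA-4 ligand LDV present at three times its Kd; 0% = LDV ligand with antibody and no compound and 100% = antibody without LDV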); conditions: HUTS-21 LIBS mAb binding, at 6.7 µM, stronger effect = higher value, binding induced by LDV ligand
# Integrin beta-1 (Homo sapiens) + Integrin alpha-4 (Homo sapiens), sequence (P05556 whole entry, looked up): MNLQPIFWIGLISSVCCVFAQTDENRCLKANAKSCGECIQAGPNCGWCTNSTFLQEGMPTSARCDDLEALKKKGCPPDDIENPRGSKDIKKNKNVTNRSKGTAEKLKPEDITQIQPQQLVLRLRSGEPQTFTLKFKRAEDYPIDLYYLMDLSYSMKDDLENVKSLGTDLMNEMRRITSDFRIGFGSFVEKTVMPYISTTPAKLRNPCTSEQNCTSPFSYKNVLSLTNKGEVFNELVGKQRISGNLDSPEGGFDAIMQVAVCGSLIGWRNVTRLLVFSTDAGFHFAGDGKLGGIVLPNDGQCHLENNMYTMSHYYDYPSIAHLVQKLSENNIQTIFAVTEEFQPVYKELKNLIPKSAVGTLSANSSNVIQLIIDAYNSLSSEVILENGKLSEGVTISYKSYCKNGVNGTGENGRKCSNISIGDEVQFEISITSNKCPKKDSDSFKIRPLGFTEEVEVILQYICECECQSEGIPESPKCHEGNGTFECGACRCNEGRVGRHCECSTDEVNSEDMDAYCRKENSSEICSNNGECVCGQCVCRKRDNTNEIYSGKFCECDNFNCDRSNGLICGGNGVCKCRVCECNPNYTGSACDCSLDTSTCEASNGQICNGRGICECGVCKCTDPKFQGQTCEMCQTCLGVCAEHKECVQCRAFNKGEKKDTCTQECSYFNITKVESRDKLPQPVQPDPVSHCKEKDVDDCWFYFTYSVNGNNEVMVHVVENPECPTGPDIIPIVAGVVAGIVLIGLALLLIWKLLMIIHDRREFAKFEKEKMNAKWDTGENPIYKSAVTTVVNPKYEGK
# Integrin beta-1 (Homo sapiens) + Integrin alpha-4 (Homo sapiens), sequence (P13612 whole entry, looked up): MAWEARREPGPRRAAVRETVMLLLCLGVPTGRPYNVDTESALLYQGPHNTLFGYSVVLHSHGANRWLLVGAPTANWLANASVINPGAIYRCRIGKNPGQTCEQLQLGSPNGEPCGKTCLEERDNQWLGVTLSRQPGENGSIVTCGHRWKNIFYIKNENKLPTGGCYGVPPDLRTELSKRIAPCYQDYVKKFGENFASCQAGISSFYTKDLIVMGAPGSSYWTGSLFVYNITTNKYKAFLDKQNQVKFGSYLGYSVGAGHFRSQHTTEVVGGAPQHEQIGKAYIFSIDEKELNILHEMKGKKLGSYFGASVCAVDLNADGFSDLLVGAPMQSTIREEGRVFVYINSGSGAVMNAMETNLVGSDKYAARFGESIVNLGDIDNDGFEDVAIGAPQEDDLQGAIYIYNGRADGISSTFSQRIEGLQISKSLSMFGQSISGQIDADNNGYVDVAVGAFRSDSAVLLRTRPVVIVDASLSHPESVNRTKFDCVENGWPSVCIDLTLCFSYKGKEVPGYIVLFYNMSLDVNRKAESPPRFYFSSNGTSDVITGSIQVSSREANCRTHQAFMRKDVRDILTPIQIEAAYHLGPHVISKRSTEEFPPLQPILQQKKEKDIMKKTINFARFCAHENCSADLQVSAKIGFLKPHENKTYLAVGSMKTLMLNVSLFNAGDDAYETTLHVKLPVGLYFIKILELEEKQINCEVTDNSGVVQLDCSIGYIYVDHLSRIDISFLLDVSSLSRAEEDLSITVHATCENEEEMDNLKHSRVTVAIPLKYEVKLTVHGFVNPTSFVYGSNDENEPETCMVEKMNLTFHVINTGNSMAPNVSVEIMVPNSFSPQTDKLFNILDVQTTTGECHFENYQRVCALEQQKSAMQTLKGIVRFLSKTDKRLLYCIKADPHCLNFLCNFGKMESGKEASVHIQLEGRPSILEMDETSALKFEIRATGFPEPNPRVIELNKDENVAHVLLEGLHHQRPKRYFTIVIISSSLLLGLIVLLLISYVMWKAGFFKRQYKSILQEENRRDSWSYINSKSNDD
# [12] = superoxide lowering in aged yeast cells, pilot screen, validation compound set (AID 2706;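 active = superoxide response below 65% of plate, a cut near 3 SD across the whole screen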;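 also: yeast exposed to compound for one week at 30 degrees C before staining; 100% = mean of all compound wells on the same plate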); conditions: S. cerevisiae aging, superoxide DHE fluorescence; at 10 µM; stronger effect = lower value
# [13] = target: Beta-adrenergic receptor kinase 1 (Homo sapiens) (UniProt P25098); assay: GRK2 binders displacing RNA aptamer, biochemical, validation, human GRK2, bead flow cytometry (AID 488806;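 active = aptamer binding inhibition above 30%, about 3 SD of noise from non-fluorescent compounds; inactive = inhibition at or below 30%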); conditions: bead-bound GRK2, FAM-aptamer displacement, at 10 µM, stronger effect = higher value
# Beta-adrenergic receptor kinase 1 (Homo sapiens), sequence (P25098 whole entry, looked up): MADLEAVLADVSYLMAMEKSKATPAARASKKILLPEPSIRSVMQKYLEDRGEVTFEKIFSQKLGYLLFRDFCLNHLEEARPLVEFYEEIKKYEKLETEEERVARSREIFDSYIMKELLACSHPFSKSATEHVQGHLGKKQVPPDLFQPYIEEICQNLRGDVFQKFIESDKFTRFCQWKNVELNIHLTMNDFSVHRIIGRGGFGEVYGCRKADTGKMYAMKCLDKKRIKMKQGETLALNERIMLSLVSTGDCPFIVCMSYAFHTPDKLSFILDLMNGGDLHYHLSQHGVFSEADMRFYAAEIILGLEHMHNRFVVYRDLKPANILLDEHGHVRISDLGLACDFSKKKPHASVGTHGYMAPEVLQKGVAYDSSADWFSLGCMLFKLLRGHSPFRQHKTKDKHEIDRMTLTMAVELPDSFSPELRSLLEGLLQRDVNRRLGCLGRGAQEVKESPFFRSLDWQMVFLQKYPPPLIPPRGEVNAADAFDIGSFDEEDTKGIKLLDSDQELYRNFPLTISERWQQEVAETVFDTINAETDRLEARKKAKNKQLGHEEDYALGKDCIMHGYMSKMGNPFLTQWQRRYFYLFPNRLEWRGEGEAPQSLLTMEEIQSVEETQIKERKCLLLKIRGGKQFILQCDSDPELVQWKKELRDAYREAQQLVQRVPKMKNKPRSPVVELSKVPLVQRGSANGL
# [14] = target: Beta-2 adrenergic receptor (Homo sapiens) (UniProt P07550); assay: beta2AR agonists driving receptor internalization, pilot screen, cell-based, FAP fluorogen, flow cytometry, validation set (AID 504459;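 active = percent response above 42, roughly 3 SD of non-fluorescent test compounds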;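 also: agonist-driven loss of surface beta2AR via internalization measured by FAP dye flow cytometry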); conditions: Am2.2-beta2AR cells, FAP surface receptor flow cytometry; at 10 µM; stronger effect = higher value
# Beta-2 adrenergic receptor (Homo sapiens), sequence (P07550 whole entry, looked up): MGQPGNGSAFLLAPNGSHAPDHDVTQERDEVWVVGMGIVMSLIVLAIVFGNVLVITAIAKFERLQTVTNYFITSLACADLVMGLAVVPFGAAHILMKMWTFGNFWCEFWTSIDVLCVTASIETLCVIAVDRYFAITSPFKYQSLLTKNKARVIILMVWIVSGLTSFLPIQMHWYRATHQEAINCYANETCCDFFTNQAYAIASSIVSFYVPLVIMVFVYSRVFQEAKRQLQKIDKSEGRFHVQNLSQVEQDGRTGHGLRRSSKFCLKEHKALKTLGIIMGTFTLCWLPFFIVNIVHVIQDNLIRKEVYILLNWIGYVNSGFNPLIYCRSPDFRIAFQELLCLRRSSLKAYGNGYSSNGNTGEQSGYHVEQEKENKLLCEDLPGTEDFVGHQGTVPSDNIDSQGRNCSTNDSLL
# [15] = target: AP-2 complex subunit beta (Homo sapiens) (UniProt P63010); assay: inhibitors of arrestin peptide binding to AP2, pilot screen, biochemical, validation set, GST-AP2 beads, flow cytometry (AID 504541;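 active = inhibition above 54%, about 3 SD of non-fluorescent compounds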;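 also: AP2 carries R879A mutation and is captured from E. coli lysate; bead-bound FITC arrestin peptide fluorescence measuring arrestin peptide binding to AP2; 0% = DMSO wells and 100% = excess unlabeled arrestin peptide control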); conditions: FITC arrestin peptide, at 10 µM, stronger effect = higher value, AP2 beta2 appendage fragment, R879A mutant
# AP-2 complex subunit beta (Homo sapiens), sequence (P63010 whole entry, looked up, the tested form may be a part, one chain of several): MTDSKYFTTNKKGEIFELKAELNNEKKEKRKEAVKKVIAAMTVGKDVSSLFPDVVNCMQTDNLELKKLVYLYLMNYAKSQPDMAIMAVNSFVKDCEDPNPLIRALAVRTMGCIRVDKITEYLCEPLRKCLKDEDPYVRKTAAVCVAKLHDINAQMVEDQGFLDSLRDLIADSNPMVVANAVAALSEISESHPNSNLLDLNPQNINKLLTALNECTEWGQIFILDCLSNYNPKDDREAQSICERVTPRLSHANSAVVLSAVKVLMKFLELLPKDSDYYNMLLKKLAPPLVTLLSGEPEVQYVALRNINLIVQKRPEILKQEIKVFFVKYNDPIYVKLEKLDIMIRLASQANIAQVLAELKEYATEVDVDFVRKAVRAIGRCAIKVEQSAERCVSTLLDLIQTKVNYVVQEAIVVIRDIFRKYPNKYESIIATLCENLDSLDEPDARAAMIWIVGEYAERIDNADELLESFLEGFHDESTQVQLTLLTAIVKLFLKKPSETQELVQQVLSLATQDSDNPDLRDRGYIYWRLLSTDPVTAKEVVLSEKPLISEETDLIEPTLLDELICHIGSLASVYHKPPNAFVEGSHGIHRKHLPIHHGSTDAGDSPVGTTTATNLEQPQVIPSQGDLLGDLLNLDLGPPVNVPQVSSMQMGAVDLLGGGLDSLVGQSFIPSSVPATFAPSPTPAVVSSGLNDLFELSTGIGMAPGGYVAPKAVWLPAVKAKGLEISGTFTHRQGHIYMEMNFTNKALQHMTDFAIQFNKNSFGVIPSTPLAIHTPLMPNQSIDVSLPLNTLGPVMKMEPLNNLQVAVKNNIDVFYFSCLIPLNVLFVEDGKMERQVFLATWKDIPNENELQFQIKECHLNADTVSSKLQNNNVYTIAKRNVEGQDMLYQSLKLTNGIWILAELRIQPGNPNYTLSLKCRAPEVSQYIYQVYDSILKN
# [16] = yeast V-ATPase proton transport modulators, S. cerevisiae, pHLuorin, HTS validation (AID 504600; in the data active = response above about 15%;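 also: plate controls were DMSO for no effect and reference compound for full effect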); conditions: S. cerevisiae pHLuorin cytosolic pH, at 10 µM, stronger effect = higher value
# [17] = test system: anti-desmoglein-3 scFv antibody binding to human DSG3; assay: inhibitors of anti-DSG3 scFv binding to DSG3, pilot screen, biochemical, validation compound set, bead-based, flow cytometry (AID 588368;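 active = binding below the plate cutoff, the plate median minus 3 SD, with a reading above zero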;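 also: signal is the median channel fluorescence of bead-bound GFP antibody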); conditions: Protein G beads, DSG3-Fc, scFv-GFP binding, at 10 µM, stronger effect = lower value
# [18] = inhibitors of fungal efflux pumps CDR1, CDR2, MDR1, pilot screen, validation compound set, multiplex, phenotypic (AID 588506;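 active = efflux inhibition above 0.42, the validation set average plus 4 SD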;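 also: Nile Red retained in cells so higher fluorescence means more efflux inhibition; 0 = negative control wells and 1 = enniatin B 25 µM full block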); conditions: S. cerevisiae pump-expressing triplex, Nile Red efflux flow cytometry; at 10 µM; stronger effect = higher value; the pumps come from Candida albicans
# [19] = target: ATP-binding cassette sub-family B member 6 (Homo sapiens) (UniProt Q9NP58); assay: ABCB6 transporter inhibitors, pilot screen, K562-ABCB6 cells, flow cytometry, validation set (AID 588550;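 active = inhibition above the screen-wide mean plus 3 SD, about 51%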;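 also: 0% = DMSO wells and 100% = benzethonium chloride 70 µM positive control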); conditions: K562-ABCB6 porphyrin accumulation, 1 h, at 10 µM, stronger effect = higher value
# ATP-binding cassette sub-family B member 6 (Homo sapiens), sequence (Q9NP58 whole entry, looked up): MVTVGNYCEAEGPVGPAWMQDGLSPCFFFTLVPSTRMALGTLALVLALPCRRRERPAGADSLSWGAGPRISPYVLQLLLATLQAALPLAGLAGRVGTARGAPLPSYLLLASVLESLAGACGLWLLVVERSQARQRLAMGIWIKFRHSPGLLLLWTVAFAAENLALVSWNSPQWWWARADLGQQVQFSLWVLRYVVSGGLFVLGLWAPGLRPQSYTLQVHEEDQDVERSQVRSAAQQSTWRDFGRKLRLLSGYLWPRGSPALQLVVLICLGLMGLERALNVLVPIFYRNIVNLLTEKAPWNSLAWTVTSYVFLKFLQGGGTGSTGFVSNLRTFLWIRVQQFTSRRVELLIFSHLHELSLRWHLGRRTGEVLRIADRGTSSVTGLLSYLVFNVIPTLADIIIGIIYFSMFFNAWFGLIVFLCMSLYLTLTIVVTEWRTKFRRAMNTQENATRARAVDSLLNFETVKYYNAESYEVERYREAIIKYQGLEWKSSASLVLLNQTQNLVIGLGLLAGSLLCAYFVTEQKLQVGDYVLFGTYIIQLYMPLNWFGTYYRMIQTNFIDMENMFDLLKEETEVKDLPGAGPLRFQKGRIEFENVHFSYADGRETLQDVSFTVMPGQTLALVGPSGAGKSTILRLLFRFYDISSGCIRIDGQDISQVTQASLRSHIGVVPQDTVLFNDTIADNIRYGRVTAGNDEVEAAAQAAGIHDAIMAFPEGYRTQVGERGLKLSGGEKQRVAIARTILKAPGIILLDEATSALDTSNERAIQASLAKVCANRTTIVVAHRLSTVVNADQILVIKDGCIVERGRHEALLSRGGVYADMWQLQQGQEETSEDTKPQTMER
# [20] = promoters of myeloid differentiation in arrested cells, primary screen, cell-based, GFP/MAC1 double positive, flow cytometry, validation set (AID 588685;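 active = differentiation response of at least 50%, scaled between solvent and reference control, from cells with both markers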;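 also: compound exposure lasts four days before antibody staining and flow analysis; 0% = DMSO wells and 100% = 5 µM fulvestrant positive control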); conditions: ER-HoxA9 marrow cells, stronger effect = higher value, normalized: vehicle 0, fulvestrant 100
# [21] = measured here: daughter cell gate
# [22] = measured here: mother cell gate
compound,measurement,setting,value
CCOc1cc(C=O)ccc1OCCSc1ccc(C)cc1,percent of DMSO control GFP,[1],94.6% (inactive)
same,GFP response vs DMSO,[2],103% (inactive)
same,percent response of DMSO control,[3],77.8% (inactive)
same,GFP response vs DMSO,[4],168% (active)
same,"GFP response, % of DMSO",[5],101% (inactive)
same,GFP response vs DMSO,[6],92.9% (inactive)
same,GFP response vs DMSO,[6]; [21],87.7%
same,GFP response vs DMSO,[6]; [22],96.4%
same,GFP response relative to DMSO,[7],131% (inactive)
same,GFP response relative to DMSO,[7]; measured here: daughter cell gate response,122%
same,GFP response relative to DMSO,[7]; measured here: mother cell gate response,137%
same,GFP response vs DMSO,[8],116% (inactive)
same,"GFP response, % of DMSO",[9],93.5% (inactive)
same,"GFP response, % of DMSO",[9]; [21],92.7%
same,"GFP response, % of DMSO",[9]; [22],93.3%
same,double positive events,[10],60.1%
same,vesicle binding response,[10],185% (inactive)
same,inhibition,[11],9.13% (inactive)
same,superoxide response (% of plate),[12],108% (inactive)
same,aptamer binding inhibition,[13],4% (inactive)
same,response,[14],5.33% (inactive)
same,inhibition,[15],-9.69% (inactive)
same,response,[16],5.17% (inactive)
same,binding (% of control),[17],98.9% (inactive)
same,efflux inhibition (fraction of control),[18],0.08 (inactive)
same,inhibition,[19],5% (inactive)
same,differentiation response,[20],-16.8% (inactive)
